Cruzain inh Det – blocks cruzain activity in presence of Triton detergent | Potency, µM, hits mostly inhibitors | P25779 | AID 1478 | actives 0.43% (n = 200,000) | purified cruzain, Z-FR-AMC fluorescence, 0.01% Triton; also: nearly all actives have a fitted effect of over 40% in size
Target sequence (P25779 123-467 limits assumed): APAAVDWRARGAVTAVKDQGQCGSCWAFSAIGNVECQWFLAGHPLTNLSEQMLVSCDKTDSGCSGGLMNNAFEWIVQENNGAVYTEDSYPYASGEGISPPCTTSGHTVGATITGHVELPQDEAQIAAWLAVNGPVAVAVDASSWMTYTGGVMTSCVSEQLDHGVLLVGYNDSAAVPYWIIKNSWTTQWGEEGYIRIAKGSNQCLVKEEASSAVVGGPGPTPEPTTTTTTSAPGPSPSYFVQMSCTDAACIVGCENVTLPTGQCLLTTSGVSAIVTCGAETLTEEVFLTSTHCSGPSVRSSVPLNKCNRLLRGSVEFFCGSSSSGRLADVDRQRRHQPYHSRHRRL
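15 min RT preincubation of 1.5 nM cruzain with compound, then 2 uM Z-FR-AMC added; kinetic AMC fluorescence, 60 s delta. Triton X-100 0.01%, pH 5.5.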
Cruzain inh noDet – cruzain (T. cruzi) inhibition without detergent. purified cruzain, Z-FR-AMC fluorescence, no detergent. Potency, µM, most hits filed as inhibitors. actives 2.3% (n = 200,000). AID 1476; also: nearly all actives have a fitted effect of over 40% in size
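Detergent-free condition (0.00005% Triton X-100) in acetate buffer pH 5.5 with DTT. 1.5 nM enzyme and compound were pre-mixed 15 min, then 2 uM Z-FR-AMC substrate added; reaction progress from fluorescence change between first and third reads (60 s).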
A number is an active result. A selection: hits, their analogues and other compounds. The true share with any hit is near 2.6%. Calls follow the shape of the dose curve; as a rule, active = well fitted curve in the direction sought with a large enough effect; inconclusive = small, poorly fitted or top-dose-only effect, or another doubt; inactive = no such curve, though single readings can be large; an effect the other way counts as inactive or inconclusive.

Results for Cc1ccc(CNC(=O)CCc2c(C)nn(-c3ccc(N4CCCCC4)nn3)c2C)cc1 ?
Cruzain inh Det: inactive; Cruzain inh noDet: inactive

How did O=C(Cn1c(=O)n(-c2ccc(Cl)cc2)c(=O)c2oc3ccccc3c21)Nc1ccccc1 do in these assays?
Cruzain inh Det: inactive; Cruzain inh noDet: inactive

How did Cc1ccc(-c2nn3c(-c4cccc(Cl)c4)nnc3s2)cc1 do in these assays?
Cruzain inh Det: inactive; Cruzain inh noDet: inconclusive

What do the screens show for `COc1ccccc1C(=O)Nc1nnc(SCC(=O)Nc2ccc3c(c2)oc2ccccc23)s1`?
Cruzain inh Det: inactive; Cruzain inh noDet: 12.6µM

How did CCOc1ccccc1C1CC(=O)NC(C)=C1C(=O)OCc1ccc(C)cc1 (configuration not stated) do in these assays?
Cruzain inh Det: inactive; Cruzain inh noDet: inactive

What do the screens show for `COc1cccc(-n2c(/C=C/c3ccccc3O)nc3ccccc3c2=O)c1`?
Cruzain inh Det: inactive; Cruzain inh noDet: 20µM

What do the screens show for `CCOC(=O)c1cc2c(=O)n3ccccc3nc2n(CCCOC)c1=NC(C)=O`?
Cruzain inh Det: 31.6µM; Cruzain inh noDet: inconclusive

What do the screens show for `Fc1ccc(NC(=S)N/N=C/c2ccc(F)c(F)c2)c(F)c1`?
Cruzain inh Det: inactive; Cruzain inh noDet: inconclusive

How did COc1cccc([C@@H]2Oc3ccc(OC)cc3C[C@H]2OC(=O)N[C@H]2CCCc3ccccc32)c1 do in these assays?
Cruzain inh Det: inactive; Cruzain inh noDet: inactive

What do the screens show for `CCCc1ccc(OCC(=O)Nc2sc(C(=O)OCC)c(C)c2C(=O)OCC)cc1`?
Cruzain inh Det: inactive; Cruzain inh noDet: inactive

What do the screens show for `NCC(=O)N[C@@H](CCCN=C(N)N)C(=O)NCC(=O)N[C@@H](CC(=O)O)C(=O)N[C@@H](CC(N)=O)C(=O)N1CC[C@@H](C(=O)O)C1`?
Cruzain inh Det: inactive; Cruzain inh noDet: inactive

What do the screens show for `CC(=O)Oc1ccc2c(c1)CCC1C2CC[C@]2(C)C(=O)CCC12` (some centres not stated)?
Cruzain inh Det: inactive; Cruzain inh noDet: inactive

How did COc1cc(/C=C(\C#N)c2nc3ccccc3[nH]2)cc(Br)c1OCc1ccccc1 do in these assays?
Cruzain inh Det: inactive; Cruzain inh noDet: inconclusive

What do the screens show for `CCOC(=O)c1cc(-c2ccccc2)n(CC(=O)Nc2ccc(OC)cc2OC)c1C`?
Cruzain inh Det: inactive; Cruzain inh noDet: inactive

Results for Cc1nn(C(=O)c2c(F)cccc2F)c(C)c1S(=O)(=O)N1CCCCCC1 ?
Cruzain inh Det: inactive; Cruzain inh noDet: inactive

Results for Cc1c(Cc2ccc3c(c2)OCO3)sc(NC(=O)c2ccccc2)c1C(N)=O ?
Cruzain inh Det: inactive; Cruzain inh noDet: 25.1µM

How did Cc1csc2nc(COC(=O)c3cccc(NC(=O)COc4ccc(Cl)cc4)c3)cc(=O)n12 do in these assays?
Cruzain inh Det: inactive; Cruzain inh noDet: inactive

Results for O=C(O)CCC(=O)Nc1ccc(N2CCCCCC2)cc1 ?
Cruzain inh Det: inactive; Cruzain inh noDet: inactive

Results for CCOc1ccc(-c2nnc(SCC(=O)Nc3cccc(Cl)c3C)o2)cc1 ?
Cruzain inh Det: inactive; Cruzain inh noDet: inconclusive

How did O=C(Nc1c(C(=O)Nc2ccc(F)cc2)oc2ccccc12)c1cc2ccccc2o1 do in these assays?
Cruzain inh Det: inactive; Cruzain inh noDet: 12.6µM

Results for Cc1ccc(C(=O)Nc2ccc(Br)cc2)cc1S(=O)(=O)N1CCOCC1 ?
Cruzain inh Det: inactive; Cruzain inh noDet: inactive

How did COc1cccc(N2CC(NC(=O)c3cccs3)CC2=O)c1 (configuration not stated) do in these assays?
Cruzain inh Det: inactive; Cruzain inh noDet: inactive

What do the screens show for `Nc1c(-c2nc(-c3ccc4c(c3)OCO4)cs2)c2ccccn2c1C(=O)c1ccccc1`?
Cruzain inh Det: inactive; Cruzain inh noDet: 4µM

What do the screens show for `CCc1ccc(C(=O)COC(=O)C(CCSC)NC(=O)c2ccccc2)cc1` (configuration not stated)?
Cruzain inh Det: inactive; Cruzain inh noDet: inactive

How did CCn1c2ccccc2c2cc(NC(=O)CSc3nnc(-c4ccccc4)o3)ccc21 do in these assays?
Cruzain inh Det: inactive; Cruzain inh noDet: 20µM

Results for O=C(Nc1ccc(C(=O)OCc2cc(=O)n3nc(C4CC4)sc3n2)cc1)c1cccc(F)c1 ?
Cruzain inh Det: inactive; Cruzain inh noDet: inactive

How did Cc1ccccc1-c1ccc2ncnc(N3CCOCC3)c2c1 do in these assays?
Cruzain inh Det: inactive; Cruzain inh noDet: inactive

Results for CCn1nnc(NC(=O)c2ccc(-c3ccc(Cl)cc3)o2)n1 ?
Cruzain inh Det: inactive; Cruzain inh noDet: inactive

What do the screens show for `COC(=O)c1ccc(CSc2nnc(NC(=O)c3cc4c(s3)CCCC4)s2)cc1`?
Cruzain inh Det: inactive; Cruzain inh noDet: 6.31µM

How did COc1ccc(NC(=O)C2CCCN(S(=O)(=O)c3ccc4c(c3)CCCC(=O)N4)C2)c(OC)c1 (configuration not stated) do in these assays?
Cruzain inh Det: inactive; Cruzain inh noDet: inconclusive

What do the screens show for `CC(C)Oc1ccc(C(=O)Nc2ccc(N3CCCC3)cc2)cc1`?
Cruzain inh Det: inactive; Cruzain inh noDet: 4µM

What do the screens show for `O=C(CSC1=NCCN1)C1COc2ccccc2O1` (configuration not stated)?
Cruzain inh Det: inactive; Cruzain inh noDet: 1.3µM

Results for C=Cc1ccccc1Cl ?
Cruzain inh Det: inactive; Cruzain inh noDet: inactive

High-throughput results from PubChem.
